# Test results as given in PubChem BioAssay (NCATS).
# Values joined by “and” are separate entries in the source; they are usually repeats but may differ in a detail not shown here. Equal values may be shown once. Results filed as inconclusive are left out. Active and inactive are the calls of the source. The call rests on the fitted dose curve; in most records, active means well fitted activation curve with a large enough effect; inconclusive means small, poorly fitted or top-dose-only effect; inactive means no such curve, though single readings can be large or run the other way. Starred links: 1 amine or outer side, 2 acyl side, 3 side chain; linkers in the order of their positions; H or OH if unused. Positions of bridges follow the written chain, without caps; N, C: chain ends. Non-standard residues stand in square brackets, D forms with d. Residues, ends and D or L forms follow the SMILES beside them. Chains are numbered I, II in the order given. Peptide text beside a SMILES is read from it. * marks the point of attachment. Actinocin(9to1) = Cc1c2oc3c(C)ccc(C(=O)[*:1])c3nc-2c(C(=O)[*:2])c(N)c1=O; NMeV = CN[C@H](C(=O)O)C(C)C; Cbz = O=C(OCc1ccccc1)*; Sar = CNCC(=O)O; CH2F = FC*
# Target: Cellular tumor antigen p53 (Homo sapiens) (UniProt P04637)
# Sequence (P04637 whole entry, looked up): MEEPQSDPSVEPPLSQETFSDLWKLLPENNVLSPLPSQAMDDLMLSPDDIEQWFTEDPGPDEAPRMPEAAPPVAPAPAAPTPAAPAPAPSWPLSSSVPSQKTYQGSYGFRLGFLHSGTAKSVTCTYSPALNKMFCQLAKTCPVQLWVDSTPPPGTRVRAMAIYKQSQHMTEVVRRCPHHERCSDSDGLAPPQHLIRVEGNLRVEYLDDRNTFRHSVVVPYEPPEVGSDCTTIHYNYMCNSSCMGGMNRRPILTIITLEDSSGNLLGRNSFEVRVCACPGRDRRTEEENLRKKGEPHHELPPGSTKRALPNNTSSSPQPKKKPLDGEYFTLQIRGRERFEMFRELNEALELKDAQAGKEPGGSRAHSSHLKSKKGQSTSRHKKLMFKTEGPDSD
# Assay: Primary qHTS for small molecule compounds that upregulate eGFP-tagged delta133p53alpha (in N-terminal) cells. (AID 2060322); further: nearly all actives have a fitted effect of over 75% in size;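 on activation: cells pre-induced with doxycycline then dosed without doxycycline; series mostly up to about 56 µM; 0% = DMSO vehicle and 100% = reference activator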
# Details: NCI-H358 eGFP-delta133p53alpha fluorescence, 24 h; activation: hits give high values
# Description: Assay Development and Screening Technology
# National Center for Advancing Translational Sciences (NCATS),
# National Institute of Health (NIH), Rockville, Maryland
# Cellular senescence (CS) is one of the hallmarks of aging and age-related diseases. Senescent cells are characterized by an irreversible growth arrest, an increase in senescence-associated beta-galactosidase (SA-beta-gal) activity and p16INK4a expression, an activation of the DNA damage response pathways, and the emergence of a senescence-associated secretory phenotype (SASP).
# Delta133p53alpha, a human/primate-specific p53 protein isoform, delays or inhibits the induction of CS and SASP in various types of human cells, including progeria-derived fibroblasts, primary normal astrocytes, and CD8+ T lymphocytes. Induction of delta133p53alpha with small molecule compounds may provide therapeutic opportunities for inhibition of senescence/SASP-associated pathologies in progeria syndromes, astrocyte-mediated neuroprotection in neurodegenerative diseases, and possibly prevention and treatment of a wider range of senescence- and aging-associated diseases.
# Here we report the development and validation of a cell-based quantitative high throughput screening (qHTS) assay in 1,536-well format. This qHTS assay uses the NCI-H358 cell line with doxycycline-inducible expression of enhanced green fluorescent protein (eGFP)-tagged delta133p53alpha, which allows efficient and highly quantitative measurement of the protein levels.
# PROTOCOL TABLE (as described by Inglese J, Shamu CE and Guy RK. 2007)
# SEQUENCE No. (e.g., 1, 2, 3, etc.); […] (e.g., Cells, Incubation, Reagent, etc.); VALUE; DESCRIPTION.
# 1; Cells; 4uL; 800 doxycycline treated cells / well in doxycycline-free media, 1536-well black, clear-bottom low base Aurora microplates.
# 2; Compounds; 23 nL; Kalypsis pin tool (Wako) equipped with 1536-well pin heads, 5-azacytidine positive control.
# 3; Incubation; 24 hr; 37C, 5% CO2; 95% relative humidity.
# 4; Aspiration; 1x; BioTek EL406 washer dispenser (Agilent).
# 5; Fixing; 3.5% paraformaldehyde, BioTek EL406 washer dispenser (Agilent).
# 6; Washing; 1x PBS; BioTek EL406 washer dispenser (Agilent).
# 7; Nuclei staining; 1:1000 dilution of Hoechst 33342 (Thermofisher), BioTek EL406 washer dispenser (Agilent).
# 8; Incubation; 20 min; in the dark at room temperature.
# 9; Washing; 2x, 1x PBS (ThermoFisher), BioTek EL406 washer dispenser (Agilent).
# 10; Reagent; 10 uL; 1x PBS per well, sealed with clear adhesive tape.
# NOTES (numbers refer to sequence numbers above).
# 1. NCI-H358 cells expressing eGFP-tagged delta133p53alpha were grown in T75 culture flasks and treated with doxycycline for 24h, at 10 ng/ml for eGFP-D133p53a cells (N-terminal cell) and 100 ng/ml for D133p53a-eGFP cells (C-terminal cells). Cells were trypsinized, counted using a Counted 3 Automated Cell Counter (Thermo Fisher), and diluted to a concentration of 200,000 cells/ml. A Multidrop Combi Reagent Dispenser (ThermoFisher) was used to dispense 800 cells/well in […] of doxycycline-free media, into 1536-well black/clear bottom low base plates (AuroraMicroplates).
# 2. After plating cells, 23 nl of compound library, DMSO vehicle control or positive control (5-azacytidine) were transferred by Pin Tool (Wako). The plate map layout was the same for each plate: (column 1) non-doxycycline treated cells + DMSO vehicle control; (column 2) doxycycline treated cells + DMSO vehicle control baseline; (column 3) doxycycline treated cells + positive control 57.5 uM final concentration 5-azacytidine; (column 4) doxycycline treated cells + serial dilution of 5-azacytidine, 16-point 1:2 titration spanning 1.8 nM to […] final concentration; (columns 5-48) doxycycline treated cells + titration of library compounds.
# 3. Cells were incubated at 37 °C, 5 % CO2, 95% RH with breathable metal lid for 24h.
# 4-10. […] After two washes, 10 ul of 1X PBS (Thermo Fisher) was dispensed to each well. Clear adhesive plate seals (VWR) were applied and plates stored at 4 °C.
# 11. […]
# Potency means the concentration at half of the fitted maximal effect.
Structure (SMILES),activation,Potency
C=CC1(C)CC(O)C(C(=C)C(=O)OC)C(O)C1C(=C)CO (stereo not given),-14.5% (inactive),
C/C(=C\CO)CC/C=C(\C)C(=O)O[C@@H]1O[C@H](CO)[C@@H](O)[C@H](O)[C@H]1O,-19.6% (inactive),
Cc1cccc(Nc2cc(Cl)nc(SCC(=O)O)n2)c1C,23.4% (inactive) and 14.3% (inactive),
Cc1nc(NC(=O)N2CCC[C@@H]2C(N)=O)sc1-c1csc(C(C)(C)C)n1,-6.14% (inactive),
COC(=O)C1=CO[C@@H](O[C@@H]2O[C@H](CO)[C@@H](O)[C@H](O)[C@H]2O)[C@H]2[C@@H]1C=C[C@@]21C=C([C@H](C)O)C(=O)O1,13.4% (inactive),
CC1(C)CCCC2(C)C=C(C(=O)O)C(O)CC12 (stereo not given),-19.1% (inactive),
CCCCCC(C)N (stereo not given),28.8% (inactive),
O=C1c2c(O[C@@H]3O[C@H](CO)[C@@H](O)[C@H](O)[C@H]3O)cc(O)cc2OC1(O)Cc1ccc(O)cc1 (stereo not given in full),,10.4 µM (active)
O=C(/C=C/c1ccccc1)OC[C@H]1O[C@@H](OC(=O)c2cc(O)c(O)c(O)c2)[C@H](O)[C@@H](O)[C@@H]1O,-19.1% (inactive),
CCCCN(CCCC)CC(O)c1cc(Cl)cc2c1-c1ccc(Cl)cc1/C2=C/c1ccc(Cl)cc1 (stereo not given),22.6% (inactive) and -82.3% (inactive),
N#Cc1cnc2c(Cl)cc(NCc3cn(CCN4CCCCCC4)nn3)cc2c1Nc1ccc(F)c(Cl)c1,,4.26 µM (active)
CC1(C)CC=C(C#Cc2ccccc2)c2cc(/C=C/c3ccc(C(=O)O)cc3)ccc21,-5.73% (inactive),
CC1(C)C(=O)C(C)(C)c2cc(C(=O)Nc3ccc(C(=O)O)cc3)ccc21,-2.39% (inactive),
O=C(Nc1ccc(S(=O)(=O)Nc2nccs2)cc1)C(c1ccccc1)c1ccccc1,-2.86% (inactive),
Nc1ncn([C@@H]2O[C@H](CO)[C@@H](O)[C@H]2O)c(=O)n1,,1.69 µM (active)
CC(=O)OC1CC2(C)C(CCC(C)C23Cc2c(O)cc4c(c2O3)CNC4=O)C(C)(C)C1O (stereo not given),9.92% (inactive),
O=C(Cc1cccc(OC(F)(F)F)c1)Nc1ccc(CCCCc2nnc(NC(=O)Cc3ccccn3)s2)nn1,7.71% (inactive),
O=C(/C=C/c1ccccc1)OC[C@]12O[C@H]1[C@@H](O)[C@@H]1C=CO[C@@H](O[C@@H]3O[C@H](CO)[C@@H](O)[C@H](O)[C@H]3O)[C@@H]12,7.14% (inactive),
CC(=O)OC1C(O)C(C)=C(CCC(C)CC(=O)O)C2(C)CCCC(C)(C)C12 (stereo not given),3.82% (inactive),
FC(F)(F)c1ccccc1-c1cc(C(F)(F)F)c2nc(C3=NOC4(CCCCC4)C3)[nH]c2c1,15.3% (inactive),

Structure (SMILES),activation,Potency
CCc1nn(CCCN2CCN(c3cccc(Cl)c3)CC2)c(=O)n1CCOc1ccccc1,-3.35% (inactive),
O=C(c1ccc(NS(=O)(=O)c2cccc3cccnc23)cc1)N1CCN(CC2CC2)CC1,-3.34% (inactive),
COC(=O)CC[C@H](NC(=O)[C@H](CC(C)C)NC(=O)OCc1ccccc1)C(=O)N[C@@H](Cc1cnc[nH]1)C(=O)N[C@@H](CC(=O)OC)C(=O)CF (Cbz-LE(OMe)HD(OMe)-CH2F),23.7% (inactive),
CC1OC(O[C@@H]2[C@H](O)[C@@H](OC3OC(CO)C(O)C(O)C3O)[C@H](OC(=O)[C@]34CCC(C)(C)C[C@H]3C3=CCC5[C@@]6(C)CC[C@H](O[C@@H]7O[C@H](C(=O)O)[C@@H](O)[C@H](O[C@@H]8OC[C@@H](O)[C@H](O)[C@H]8O)[C@H]7O[C@@H]7O[C@H](CO)[C@H](O)[C@H](O)[C@H]7O)[C@@](C)(C=O)C6CC[C@@]5(C)[C@]3(C)C[C@H]4O)O[C@@H]2C)C(O)C(O)C1OC1OCC(O)C(O)C1O (stereo not given in full),5.34% (inactive),
Cc1cccc(C)c1NC(=O)C(C)N (stereo not given),10.9% (inactive) and -14% (inactive),
"Cc1c2oc3c(C)ccc(C(=O)N[C@@H]4C(=O)N[C@H](C(C)C)C(=O)N5CCC[C@H]5C(=O)N(C)CC(=O)N(C)[C@@H](C(C)C)C(=O)O[C@@H]4C)c3nc-2c(C(=O)N[C@@H]2C(=O)N[C@H](C(C)C)C(=O)N3CCC[C@H]3C(=O)N(C)CC(=O)N(C)[C@@H](C(C)C)C(=O)O[C@@H]2C)c(N)c1=O (I: T[dV]P[Sar][NMeV] / II: T[dV]P[Sar][NMeV]; ester I:1-I:C, II:1-II:C; linker I:N-II:N via Actinocin(9to1))",,0.011 µM (active)
C[C@@H]1CCN(C(=O)N2CCCC2)C[C@@H]1N(C)c1ncnc2[nH]ccc12,-10.7% (inactive),
COc1cc2c(cc1OC)-c1cc(=Nc3c(C)cc(C)cc3C)n(C)c(=O)n1CC2,-30.7% (inactive),
OC(CCN1CCCCC1)(c1ccccc1)c1ccccc1,1.69% (inactive),
C[C@@H]1C(=O)O[C@H]2[C@H]1CC[C@@]1(C)C(=O)C=C[C@](C)(O)[C@H]21,1.79% (inactive),
Cc1cn2c(N)c(Cl)cc(C(=O)NCC3CCN(CC(C)C)CC3)c2n1,-0.893% (inactive),
CC(=O)Nc1ccc(C(=O)O)cc1,26.6% (inactive),
C=C(C(=O)O[C@H]1C/C(C)=C/CC/C(CO)=C/[C@H]2OC(=O)C(=C)[C@H]12)C(O)CO (stereo not given in full),,18.6 µM (active)
COC1=C2C[C@@H](C)C[C@H](OC)[C@@H](O)[C@@H](C)C=C(C)[C@H](OC(N)=O)[C@@H](OC)C=CC=C(C)C(=O)NC(=CC1=O)C2=O,-17.1% (inactive),
COc1ccc(OC)c(C(O)CNC(=O)CN)c1 (stereo not given),8.47% (inactive),
CS(=O)(=O)c1ccc(-c2cn3ccccc3n2)cc1,-26.8% (inactive),
Nc1c(S(=O)(=O)c2ccccc2)c2nc3ccccc3nc2n1-c1ccc(F)cc1,-10.3% (inactive),
COc1cc2c(cc1OC)-c1[nH]nc(Nc3cccc(F)c3)c1C2,6.68% (inactive),
COc1cc(C)c(Cc2cnc(N)nc2N)cc1OC,-6.69% (inactive),
CN(C)CCN1C(=O)c2cccc3cc(N)cc(c23)C1=O,,34.3 µM (active)
